The results in this text go back to PubChem BioAssay (NCATS).

Results filed as inconclusive are left out. Values without a mark were called inactive. Activity calls are given as the source filed them. The call rests on the fitted dose curve; in most records, active means well fitted cell-killing curve with a large enough effect; inconclusive means small, poorly fitted or top-dose-only effect, or effect the other way; inactive means flat fitted curve, though single readings scatter.

What all share (test): Primary qHTS to identify gynecologic anti-cancer compounds using libraries of approved drugs and bioactive compounds (AID 1345084); further: nearly all actives have a fitted effect of over 55% in size
A general note: Quantitative high-throughput screening tests each substance at several concentrations.

For test [1], the system named is C33A. Particulars: Gynecologic cancer cell panel viability, ATPlite luminescence, 48 h; series mostly up to 57.5 µM. Summed up:
(§1)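 Five-concentration response, 48 h; readout is ATP-driven luciferase luminescence.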

Test [2] deals with CASKI. The note with it: Gynecologic cancer cell panel viability, ATPlite luminescence, 48 h; series mostly up to 57.5 µM. Summed up:
as §1

Test [3] deals with Es-2. The note with it: Gynecologic cancer cell panel viability, ATPlite luminescence, 48 h; series mostly up to 57.5 µM. Summed up:
as §1
Background: In ATP-based viability assays light output follows the ATP content of the culture.

Test [4] concerns HeLa. The note with it: Gynecologic cancer cell panel viability, ATPlite luminescence, 48 h; series mostly up to 57.5 µM. The procedure, abridged:
as §1

Test [5] deals with Hek293T. The note with it: Gynecologic cancer cell panel viability, ATPlite luminescence, 48 h, control line for the selectivity index; series mostly up to 57.5 µM. Summed up: as §1
Test [6] concerns JEG-3. The note with it: Gynecologic cancer cell panel viability, ATPlite luminescence, 48 h; series mostly up to 57.5 µM. The procedure, abridged:
as §1

In test [7] the test system is OV90. Particulars: Gynecologic cancer cell panel viability, ATPlite luminescence, 48 h; series mostly up to 57.5 µM. Summed up:
as §1

Test [8] has as its system PA-1. The note with it: Gynecologic cancer cell panel viability, ATPlite luminescence, 48 h; series mostly up to 57.5 µM. Summed up:
as §1

Test [9] relates to SKOV3. Particulars: Gynecologic cancer cell panel viability, ATPlite luminescence, 48 h; series mostly up to 57.5 µM. Summed up:
as §1

For test [10], the system named is Tov-21-G. The note with it: Gynecologic cancer cell panel viability, ATPlite luminescence, 48 h; series mostly up to 57.5 µM. Summed up:
as §1

Test [11] deals with Tov112D. The note with it: Gynecologic cancer cell panel viability, ATPlite luminescence, 48 h; series mostly up to 57.5 µM. The procedure, abridged:
as §1
On the % scale 0 is the no-effect control and ±100 the full control effect; potency means the concentration at half of the fitted maximal effect.

`CC(C)=CCC/C(C)=C/CC/C(C)=C/COC1OC(COC2OCC(OC3OCC(O)C(O)C3O)C(O)C2O)C(O)C(OC2OC(C)C(OC3OC(C)C(OC4OCC(OC5OC(C)C(O)C(O)C5O)C(O)C4O)C(O)C3O)C(O)C2O)C1O` (centres undefined): the activity change, negative = cytotoxicity in test [1] was 4.68% [at 6.55 µM]; in [2], -7.12% [at 6.55 µM]; in [3], -6.21% [at 6.55 µM]; in [4], -2.03% [at 6.55 µM]; in [5] it was -3.08% [at 6.55 µM]; in [6], -0.54% [at 6.55 µM]. The activity change, negative = cytotoxicity in test [7] is -9.19% [at 6.55 µM]; in [8] it was -4.48% [at 6.55 µM]; in test [9] it was -3.45% [at 6.55 µM]; in [10], -0.577% [at 6.55 µM]; in [11], -7.57% [at 6.55 µM].

Take `CC(=O)C1=CCC2C3CCC4CC(O[C@@H]5O[C@H](CO)[C@@H](O[C@@H]6O[C@@H](C)[C@H](O)[C@@H](O)[C@H]6O)[C@H](O)[C@H]5O[C@@H]5O[C@H](CO)[C@@H](O)[C@H](O)[C@H]5O)CCC4(C)C3CCC12C` (some centres undefined): the Potency entry in test [1], in test [2], in [3], in [4], in [5] and in [6] was “inactive” in each case. The Potency entry in test [7], in test [8], in [9], in test [10] and in test [11] was “inactive” each time.

On to `COc1ccc(C(=O)n2c(C)c(Cc3cccc(O[C@@H](C)C(=O)O)c3)c3cc(OC(F)(F)F)ccc32)cc1`, for which the Potency entry in test [1], in test [2], in test [3], in test [4], in test [5] and in [6] was “inactive” throughout. The Potency result in test [7], in test [8], in [9], in test [10] and in test [11] was “inactive” in each case.

For `CC1=C(COC2OC(CO)C(O)C(O)C2O)C(C(CO)C(=O)O)CC1` (centres undefined), the Potency entry in test [1], in [2], in [3], in [4], in test [5] and in test [6] was “inactive” each time. In addition, the Potency result in [7], in test [8], in [9], in test [10] and in [11] was “inactive” in each case.

In the case of `COC(=O)C1=CO[C@@H](O[C@@H]2O[C@H](CO)[C@@H](O)[C@H](O)[C@H]2O)[C@@H]2C(CO)=CC[C@]12O`, the Potency result in [1], in [2], in test [3], in [4], in test [5] and in [6] was “inactive” in each case. In addition, the Potency entry in test [7], in test [8], in [9], in [10] and in test [11] was “inactive” throughout.

For the molecule `C/C=C/c1ccc2c(c1)[C@@H](C)[C@H](c1ccc(O)cc1)O2`, the Potency entry in test [1], in [2], in [3], in [4], in [5] and in test [6] was “inactive” each time. The Potency entry in [7], in [8], in [9], in [10] and in test [11] was “inactive” in each case.

`O=C1NC(Cc2c[nH]c3ccccc23)C(=O)NC1Cc1cnc[nH]1` (centres undefined): the Potency result in test [1], in [2], in test [3], in [4], in test [5] and in test [6] was “inactive” each time. For the same molecule, the Potency result in test [7], in [8], in [9], in [10] and in test [11] was “inactive” in each case.

Consider `COc1c2c(c(C)c3c1C(=O)OC3)O[C@@]1(C)CC(O)C(C(C)(C)O)[C@](C)(CCC(=O)O)[C@H]1C2` (some centres undefined), for which the Potency entry in test [1], in test [2], in test [3], in test [4], in test [5] and in test [6] was “inactive” each time. Besides, the Potency entry in [7], in test [8], in test [9] and in test [11] was “inactive” throughout. The Potency in test [10] was 6.31 µM (active).

Consider `C=C1C[C@]23C[C@H]1CC[C@H]2[C@@]12CC[C@H](O)[C@@](C)(C(=O)O1)[C@H]2[C@@H]3C(=O)O`, for which the Potency result in test [1], in test [2], in test [3], in [4], in test [5] and in test [6] was “inactive” in each case. The Potency result in test [7], in test [8], in test [9], in test [10] and in test [11] was “inactive” each time.

Regarding `COc1cc(/C=C/CO)cc(OC)c1O[C@@H]1O[C@H](CO[C@@H]2O[C@H](CO)[C@@H](O)[C@H](O)[C@H]2O)[C@@H](O)[C@H](O)[C@H]1O`, the Potency entry in test [1], in test [2], in [3], in test [4], in test [5] and in test [6] was “inactive” throughout. Further, the Potency result in test [7], in test [8], in test [9], in [10] and in [11] was “inactive” each time.

`CC1(C)CCCC2(C)C=C(C(=O)O)C(O)CC12` (centres undefined): the Potency result in [1], in test [2], in [3], in [4], in [5] and in [6] was “inactive” throughout. For the same molecule, the Potency result in [7], in [8], in test [9], in test [10] and in [11] was “inactive” throughout.

`Cc1ccc(-c2c(C(=O)CF)n(CCCO)c3ncnc(N)c23)cc1`: the Potency entry in [1], in test [2], in [3], in test [4], in test [5] and in test [6] was “inactive” throughout. Besides, the Potency entry in test [7], in test [8], in [9], in test [10] and in test [11] was “inactive” throughout.

Regarding `CC1(C)CCC2(C(=O)OC3OCC(O)C(O)C3O)CCC3(C)C(=CCC4C5(C)CC(O)C(OC6OC(COC7OCC(O)C(O)C7O)C(O)C(O)C6O)C(C)(C)C5CCC43C)C2C1` (centres undefined), the activity change, negative = cytotoxicity in test [1] was 7.41% [at 11.6 µM]; in [2], 17.9% [at 11.6 µM]; in [3], 5.97% [at 11.6 µM]; in [4] it was 7.08% [at 11.6 µM]; in [5] it was -8.87% [at 11.6 µM]; in test [6], 11.8% [at 11.6 µM]. Besides, the activity change, negative = cytotoxicity in [7] is 4.98% [at 11.6 µM]; in test [8] it was 14.1% [at 11.6 µM]; in [9], 12.7% [at 11.6 µM]; in test [10], 8.15% [at 11.6 µM]; in [11], 7.12% [at 11.6 µM].

Regarding `CC1(C)CC[C@]2(C(=O)O[C@@H]3O[C@H](CO)[C@@H](O)[C@H](O)[C@H]3O)CC[C@]3(C)C(=CCC4[C@@]5(C)CC[C@H](O[C@@H]6O[C@H](C(=O)O)[C@@H](O)[C@H](O)[C@H]6O)C(C)(C)C5CC[C@]43C)C2C1` (some centres undefined), the activity change, negative = cytotoxicity is 3.23% [at 11.6 µM] in test [1]; -0.46% [at 11.6 µM] in test [2]; 6.53% [at 11.6 µM] in [3]; 7.58% [at 11.6 µM] in [4]; 5.45% [at 11.6 µM] in test [5]; 7.56% [at 11.6 µM] in [6]. Also, the activity change, negative = cytotoxicity in [7] was -4.22% [at 11.6 µM]; in test [8] it was 9.38% [at 11.6 µM]; in test [9], 0% [at 11.6 µM]; in test [10], 5.62% [at 11.6 µM]; in test [11] it was 11.2% [at 11.6 µM].
